In ChEMBL document CHEMBL3988442, “University of Dundee, Small-Polar-MMV Screening Library” (2021):
Screen size: about 48,000 compounds; about 13,000 (27%) showed an effect of 50% or more. The list shows a part of the results.

The compounds below were run on Wolbachia pipientis (assay: Anti-Wolbachia Cell-Based Screen). Settings: 5 µM.
Assay type: functional
Set-up: scale not given: in the data most compounds retested in dose-response had high values
With Cc1ccccc1C(C#N)NC(=O)c1cccc2c1OCCO2 (configuration not stated) the “Percent Effect” value was 0.1196%.
For O=C(NS(=O)(=O)c1ccc2c(c1)CCC2)C1COCCO1 (configuration not stated), the “Percent Effect” value was -6.627%.
For O=C(c1cc[nH]n1)N1CCc2ncnc(NCc3ccccn3)c2CC1, the “Percent Effect” value was -6.382%.
For Fc1ccc(CN2C[C@@H]3OCCN(CCN4CCCC4)[C@@H]3C2)cc1.O=C(O)C(F)(F)F.O=C(O)C(F)(F)F.O=C(O)C(F)(F)F, the “Percent Effect” value was -5.638%.
Cc1cnc(CN(C)C2CCN(Cc3nc4ccccc4n3C)C2)o1 (configuration not stated) was tested, and the “Percent Effect” value was 4.653%.
O=C(O)C(F)(F)F.O=C1CC[C@]2(CC[C@@H](NCc3ccc4c(c3)OCO4)CC2)N1 was tested, and the “Percent Effect” value was -34.14%.
O=C(CCNC(=O)C1CCCC1)NCc1cccnc1-n1cncn1 was tested, and the “Percent Effect” value was -1.584%.
COc1ncc(C)cc1NC(=O)COc1ccccc1F was tested, and the “Percent Effect” value was -12.82%.
In the case of CCOc1ccc(C(=O)NCCCNc2ncccn2)cc1, the “Percent Effect” value is reported as -0.3981%.
For COc1cc(CNC(=O)c2c(C)noc2C(C)C)ccn1, the “Percent Effect” value was 8.071%.
With Cc1oncc1C(=O)N1CCC2(CC1)CC(c1ccccc1)C(=O)N2C (configuration not stated) the “Percent Effect” value was -5.401%.
For CN1CCC(C(=O)NCCC2CN(c3cnn(C)c(=O)c3)CCO2)CC1 (configuration not stated), the “Percent Effect” value was 98.07%.
CCOCC(O)CN1CCN(C(=O)c2ccsc2)CC1 (configuration not stated) was tested, and the “Percent Effect” value was -6.282%.
With O=C(CSc1ccncc1)N1CCC2(CC1)c1ccccc1CC2O (configuration not stated) the “Percent Effect” value was -6.227%.
For CCc1nncn1CCNC(=O)N1CCN(Cc2ccccc2)CC1, the “Percent Effect” value was 122%.
In the case of Cc1cc2c(=O)n3c(nc2s1)CCN(Cc1cnc(C(C)C)nc1)CC3, the “Percent Effect” value is reported as -3.495%.
With COCCN1CCCc2sc(C(=O)Nc3ccc(C)nc3)nc21.O=C(O)C(F)(F)F the “Percent Effect” value was 8.218%.
With CCCn1c(C)c(CC(=O)N(C)CCOC)c2c1CC(C)(C)CC2=O the “Percent Effect” value was -2.271%.
With O=C(CN1C[C@H]2CC[C@@H]1CN(Cc1ccccn1)C2)NCc1cccs1 the “Percent Effect” value was 1.062%.
For CCn1nc2nc(SCC(=O)O)cc(C(F)F)c2c1C, the “Percent Effect” value was 86.56%.
With COC[C@@]12CC[C@@H](N3CCOCC3)C[C@H]1CCN(c1cnccn1)C2 the “Percent Effect” value was 11.4%.
For CSCc1cc(F)ccc1CNCc1cccc(O)c1, the “Percent Effect” value was 105.8%.
In the case of CN1CCN(C(=O)c2ccc(=O)n(C)c2)c2ccccc21, the “Percent Effect” value is reported as 6.731%.
For O=C(NCCc1nncn1C1CC1)C1(Cc2ccccc2)CCC1, the “Percent Effect” value was 0.4274%.
With O=C(O)C(F)(F)F.O=C(c1cscn1)N1CC[C@@H]2[C@@H]1CCN2CC1CCOCC1 the “Percent Effect” value was 90.26%.
For N#Cc1ccccc1CN1CCc2sccc2C1, the “Percent Effect” value was -11.84%.
Cc1nc(CC(=O)NCc2csc(N3CCCC3)n2)cs1 was tested, and the “Percent Effect” value was 17.94%.
For CC(C)N1CCC[C@H]1C(=O)NCC1CCN(c2cnn(C)c(=O)c2)CC1, the “Percent Effect” value was -21.78%.
In the case of Cc1nnc(N2CCC(CCn3ccnc3C)CC2)o1, the “Percent Effect” value is reported as 2.305%.
In the case of O=C(NCC1CCCO1)c1nc2c(s1)CCCN2C(=O)C1CC1 (configuration not stated), the “Percent Effect” value is reported as 108.2%.
In the case of Fc1ccccc1CN1C[C@H](OCC2CCOCC2)[C@H]2OCCC[C@H]21.O=C(O)C(F)(F)F, the “Percent Effect” value is reported as -9.213%.
With CCOCCN1CCN(C(C)C(=O)Nc2ccnn2C(C)C)CC1 (configuration not stated) the “Percent Effect” value was -7.106%.
O=c1cc(Cn2ccnc2)nc2n1CCCN(Cc1ccco1)C2 was tested, and the “Percent Effect” value was 5.269%.
For Cc1csc(N2CCN(Cc3ccccn3)CC2)n1, the “Percent Effect” value was 105.9%.
With Cc1nc(NC(=O)CN2CCOC(Cn3cccn3)C2)sc1C (configuration not stated) the “Percent Effect” value was -8.379%.
With Cc1cnn(CCNCC(=O)NCC2(c3ccccc3)CC2)c1 the “Percent Effect” value was 75.55%.
With COc1cccc(CC(=O)N2CCC(Cc3nnc(SC)n3C)CC2)c1 the “Percent Effect” value was 13.49%.
For CC(C)NC(=O)[C@@H]1CN(Cc2nccs2)C[C@H]2OCC[C@H]21, the “Percent Effect” value was -53.61%.
With CC(=O)Nc1ccc(Cl)c(C(=O)N(C)C(C)c2ccon2)c1 (configuration not stated) the “Percent Effect” value was 2.031%.
In the case of CCc1nc(CN2CCCC(Nc3ncnc4ccsc34)C2)no1 (configuration not stated), the “Percent Effect” value is reported as 25.2%.
With O=C(c1ccncc1)N1CCC2(COc3ncccc3S(=O)(=O)N2)C1 (configuration not stated) the “Percent Effect” value was 101.3%.
With Cc1ccc(F)c2c1N(C(=O)c1cn(CC(=O)N(C)C)nn1)CCC2 the “Percent Effect” value was 115.7%.
CCCS(=O)(=O)c1ncc(CN2CCC(C)CC2)n1CC1CCCO1 (configuration not stated) was tested, and the “Percent Effect” value was -5.004%.
With CCOc1ccc(CNCc2cccnc2N(C)C)cc1 the “Percent Effect” value was 80.05%.
Cc1c(NC(C)C(C)C)cccc1C(=O)NCc1cnn(C)c1 (configuration not stated) was tested, and the “Percent Effect” value was 6.886%.
With CNc1ccnc(N2CC[C@@](O)(C3CCOCC3)[C@H](C)C2)n1 the “Percent Effect” value was 0.6002%.
In the case of Cn1cc(C2CCCN2CCCc2nc(-c3cccs3)no2)cn1 (configuration not stated), the “Percent Effect” value is reported as 7.461%.
For Cc1cc(N2CCN(C(=O)c3cc(Cl)c[nH]3)CC2)nc(C)n1, the “Percent Effect” value was -11.81%.
With Cc1ccc(C(=O)NC2CCCCNC2=O)c(=O)[nH]1 (configuration not stated) the “Percent Effect” value was -8.505%.
In the case of Cc1cccc(CN2CCC3(CCCN(C(=O)CN(C)C)C3)C2=O)n1 (configuration not stated), the “Percent Effect” value is reported as 1.32%.
In the case of C[C@H]1C[C@H]2CN(C(=O)c3cccc4c3OCCO4)CC[C@H]2O1, the “Percent Effect” value is reported as 2.231%.
For CCN1C(=O)[C@H]2CN(CC(C)C)C[C@H]2C12CCN(S(C)(=O)=O)CC2.O=C(O)C(F)(F)F, the “Percent Effect” value was 7.177%.
With Cn1cc(CN2CCCCC2c2ccc(-c3cnn(C)c3)nc2)cn1 (configuration not stated) the “Percent Effect” value was 49.11%.
With CN(C)CCN1CCC2(CCN(C(=O)c3ccncc3)CC2)C1=O.O=C(O)C(F)(F)F.O=C(O)C(F)(F)F the “Percent Effect” value was 99.78%.
With O=C(O)C1(Cc2ccc(F)cc2)CCCN(Cc2ccncc2)C1 (configuration not stated) the “Percent Effect” value was -12.28%.
For Cn1ncc2c(=O)[nH]c(CN3CCCc4cc(F)cc(F)c43)nc21, the “Percent Effect” value was -18.5%.
N#Cc1cc(NC(=O)c2ccsc2)ccc1N1CCC(O)CC1 was tested, and the “Percent Effect” value was -1.175%.
N#Cc1cccc(NC(=O)N[C@H](CO)c2ccccc2)c1 was tested, and the “Percent Effect” value was -16.24%.
In the case of Cc1cccc(S(=O)(=O)N2C[C@@H]3C[C@@H](c4nc(C)no4)O[C@@H]3C2)c1, the “Percent Effect” value is reported as 113.1%.
In the case of CSc1ccc(OCCN2CCNC(=O)C2C)cc1 (configuration not stated), the “Percent Effect” value is reported as 111.5%.
COCCO[C@H]1CCN(Cc2ccoc2)[C@H]1Cc1cccnc1 was tested, and the “Percent Effect” value was 85.57%.
With CC(C)n1cnnc1CN(C)CC1CCCNC1 (configuration not stated) the “Percent Effect” value was -3.149%.
With COCCNC(=O)Cn1c(-c2cccc(F)c2)nc(C)c(CCO)c1=O the “Percent Effect” value was 196.7%.
CC(C)c1nc(C2CCCN(C(=O)CN(C)S(C)(=O)=O)C2)no1 (configuration not stated) was tested, and the “Percent Effect” value was -21.51%.
In the case of Cn1nnc2c(sc3nc(N4CCOCC4)c4c(c32)CCC4)c1=O, the “Percent Effect” value is reported as 117%.
With O=C(c1ccnc(-n2ccnc2)c1)N1CCCC(n2ccnc2)C1 (configuration not stated) the “Percent Effect” value was 100.2%.
CC(C)N1CC(C(=O)N2CCc3c(nc(CC4CC4)[nH]c3=O)C2)CC1=O (configuration not stated) was tested, and the “Percent Effect” value was -6.23%.
O=C(O)C(F)(F)F.O=C(O)C(F)(F)F.O=C(O)c1c(-c2cncnc2)ncc2c1CCN(Cc1ccco1)C2 was tested, and the “Percent Effect” value was 112.5%.
CN1CCC(N2CCOC[C@H]2c2nc(-c3ccncc3)c[nH]2)CC1 was tested, and the “Percent Effect” value was -3.647%.
For CN1CCN(C(=O)c2ncn3c2CNS(=O)(=O)c2ccccc2-3)CC1, the “Percent Effect” value was 3.453%.
For CCC(=O)N1CCCCC1c1nc(O)c2c(n1)CN(S(=O)(=O)CC)CC2 (configuration not stated), the “Percent Effect” value was 126.4%.
With Cc1cc(CN[C@H](C(N)=O)[C@@H](C)O)c(C)s1 the “Percent Effect” value was -13.15%.
With CN1CCC(N(C)C[C@H]2CC[C@@H](Cc3ccc4c(cnn4C)c3)O2)CC1 the “Percent Effect” value was -7.23%.
With O=C1O[C@@H]2CN(Cc3cccc(O)c3)C[C@@H]2N1CCCN1CCOCC1 the “Percent Effect” value was 15.85%.
In the case of O=C(O)C(F)(F)F.O=S(=O)(C1CC1)N1CCn2cc(CNc3ccccn3)nc2C1, the “Percent Effect” value is reported as -1.604%.
For CN(C)Cc1nc(-n2cnc(C(=O)NC3CCCC3)c2)n2ccccc12, the “Percent Effect” value was 115.9%.
O=C(Nc1ccccc1OC1CCOC1)c1cc[nH]n1 (configuration not stated) was tested, and the “Percent Effect” value was -3.911%.
With COc1ccc(CN(C)[C@@H]2CN(C(=O)c3cccn3C)C[C@H]2O)cc1 the “Percent Effect” value was 98.88%.
In the case of CC(=O)NC1(C(=O)N2CCC(Nc3cccnn3)CC2)CCCCC1, the “Percent Effect” value is reported as 6.747%.
For Cc1cccc(COC[C@@]23CCC[C@@H]2CN(C(=O)Cc2ccco2)C3)n1, the “Percent Effect” value was 13.36%.
O=C1CC(NS(=O)(=O)c2ccc3ccccc3c2)CN1 (configuration not stated) was tested, and the “Percent Effect” value was 96.97%.
Cc1c[nH]c(C2CCCN2C(=O)CCc2c(C)n[nH]c2C)n1 (configuration not stated) was tested, and the “Percent Effect” value was 109.7%.
COc1cccc(CN2CC3(CCNCC3)CCC2=O)c1OC was tested, and the “Percent Effect” value was -5.805%.
COC[C@]12COC[C@H]1CN(C(=O)C1CC(F)(F)C1)C2 was tested, and the “Percent Effect” value was -2.486%.
In the case of CCC(=O)N1CC[C@H]2C(=O)N(Cc3ccc(OC)cc3)CCO[C@H]2C1, the “Percent Effect” value is reported as 5.242%.
In the case of Nc1nccnc1CC1CCCN(Cc2ccnc3ccccc23)C1 (configuration not stated), the “Percent Effect” value is reported as 254.5%.
With CCN1C[C@H]2C3(CCN(C(=O)NC(C)C)CC3)CC[C@@]2(C(=O)N(C)C)C1.O=C(O)C(F)(F)F the “Percent Effect” value was -2.762%.
With O=C(C1CCS(=O)(=O)CC1)N1CCC(Cc2ccc(F)cc2)CC1 the “Percent Effect” value was -5.215%.
For Cc1nn(C)c(C)c1CN(C)c1nc(C2CCCC2)nc2c1cnn2C, the “Percent Effect” value was 74.08%.
With CC(C)(C)CN[C@@H]1CO[C@H](CNC(=O)c2cccs2)[C@H]1O the “Percent Effect” value was -6.649%.
With CC(O)CN1CCN(C(=O)c2ccc(N(C)C)nc2)CC1 (configuration not stated) the “Percent Effect” value was 3.143%.
For Cc1cnc2n(c1=O)CC(C(=O)Nc1ccccc1Cl)CS2 (configuration not stated), the “Percent Effect” value was -3.995%.
CCCn1ncc(C(=O)NCCc2[nH]nc3c2CCCC3)c1C was tested, and the “Percent Effect” value was 17.81%.
With Cn1cnnc1Sc1ccc(NC(=O)C2CC2)cc1Cl the “Percent Effect” value was -0.08341%.
For COc1ccc(-c2nc(C3CCNCC3)cc3c2ncn3C)cc1.Cl.Cl, the “Percent Effect” value was -43.66%.
For COC(=O)C1CN(CC(=O)Nc2ccccc2Cl)c2ccccc21 (configuration not stated), the “Percent Effect” value was 8.149%.
With CC(O)C1CCN(Cc2cnc3c(-c4ccccc4)cnn3c2)CC1 (configuration not stated) the “Percent Effect” value was 2.9%.
In the case of CC(C)(C)NC(=O)c1cnc(C(C)(C)C)s1, the “Percent Effect” value is reported as 6.371%.
With O=C(N1CCCC(n2cncn2)C1)C1(c2cccc(F)c2)CC1 (configuration not stated) the “Percent Effect” value was 123%.
In the case of CC(NC(=O)NCCc1ccc(Cl)s1)c1ccccn1 (configuration not stated), the “Percent Effect” value is reported as 158%.
With Nc1nc2nc(C3CCN(C(=O)c4cscn4)C3)ccc2s1 (configuration not stated) the “Percent Effect” value was 104%.
In the case of CC(=O)NCCCC(=O)NC1(c2ccc(Cl)c(Cl)c2)CC1, the “Percent Effect” value is reported as -4.491%.
